Data from PubChem BioAssay (Tox21).
Results filed as inconclusive are left out. Calls of active or inactive are those of the source. Unless noted, calls follow the shape of the full dose curve.

System: not listed separately
Test: p53 small molecule agonists, cell-based qHTS assay (AID 1963582; active = well fitted activation curve with a large enough effect in the signal ratio in the repeat runs, not every such curve was filed as active; the % refers to the signal ratio)
Details: HCT-116 p53RE-bla reporter, beta-lactamase FRET ratio, 16 h; series mostly up to 66 µM; activation: at the top concentration
Method in brief: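 Beta-lactamase reporter cells (p53RE-bla) treated with compounds for 16 h at 37 C; FRET substrate, 2 h, room temperature; fluorescence intensity.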
% is scaled to controls: 0 for no effect and ±100 for the full control effect.

Structure (SMILES) | activation | Potency
Cc1cc(Nc2ccc(O)cc2)ccc1N | -2.82% (inactive) | 
COC(=O)C1=C(C)NC(C)=C(C(=O)O[C@@H]2CCCN(Cc3ccccc3)C2)[C@@H]1c1cccc([N+](=O)[O-])c1 | -6.38% [at 30.3 µM] (inactive) | 
CCCCCCC(C)OC(=O)COc1nc(F)c(Cl)c(N)c1Cl (stereo not given) | -0.0383% (inactive) | 
c1ccc(Cc2ccccc2)cc1 | 1.2% (inactive) | 
Oc1c(I)cc(Cl)c2cccnc12 |  | inactive
CCOc1ccc(N=Nc2ccc(/C=C/c3ccc(N=Nc4ccc(OCC)cc4)cc3S(=O)(=O)O)c(S(=O)(=O)O)c2)cc1 | -4.36% (inactive) | 
CCCCCC[C@@H](O)C/C=C\CCCCCCCC(=O)O | -1.62% (inactive) | 

Molecular target: 5-hydroxytryptamine receptor 2A (Homo sapiens) (UniProt P28223)
Test: 5-hydroxytryptamine receptor 2A (HTR2A) small molecule antagonists, cell-based qHTS assay (AID 1963586); also: nearly all actives have a fitted effect of over 45% in size; also: potency is read from the fitted curve at half-maximal effect
Details: HTR2A-CHO cells, DOI-induced calcium flux, fluorescence; series mostly up to 61.5 µM; activity, negative = inhibition: at the top concentration
Method in brief: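 CHO cells stably expressing human HTR2A were plated for 18 h at 37 C, then loaded with calcium dye for 1 h. Compounds were preincubated 5 min at room temperature before DOI (4 nM solution) was added. Kinetic fluorescence was read for 3 min.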

Sequence of 5-hydroxytryptamine receptor 2A (Homo sapiens) (P28223 whole entry, looked up): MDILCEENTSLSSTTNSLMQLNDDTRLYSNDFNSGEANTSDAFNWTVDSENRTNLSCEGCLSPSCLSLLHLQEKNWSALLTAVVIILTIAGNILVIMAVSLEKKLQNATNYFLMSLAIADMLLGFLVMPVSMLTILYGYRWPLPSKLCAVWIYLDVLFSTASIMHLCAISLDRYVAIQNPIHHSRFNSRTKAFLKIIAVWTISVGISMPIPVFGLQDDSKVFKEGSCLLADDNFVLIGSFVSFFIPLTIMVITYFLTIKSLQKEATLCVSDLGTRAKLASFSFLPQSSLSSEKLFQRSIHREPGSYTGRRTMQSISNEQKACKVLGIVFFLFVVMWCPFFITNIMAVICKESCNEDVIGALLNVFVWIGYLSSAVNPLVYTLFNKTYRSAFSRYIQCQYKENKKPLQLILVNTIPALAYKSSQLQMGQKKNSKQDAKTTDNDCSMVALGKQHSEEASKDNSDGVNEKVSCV

Structure (SMILES) | activity, negative = inhibition | Potency
COC(=O)CC(C)CCC=C(C)C (stereo not given) | 4.85% (inactive) | 
CC(C)n1nc(-c2cc3cc(O)ccc3[nH]2)c2c(N)ncnc21 | 77.7% [at 28.5 µM] (inactive) | 
CNCc1ccc(NC(=O)c2c[nH]c3c2C(=O)CCC3)cc1 | 3.76% (inactive) | 
CCOC(=O)COc1ccc2c(C)c(CCN(CC)CC)c(=O)oc2c1Cl | 28.9% [at 28.5 µM] (inactive) | 
Cc1cccc(C)c1NC(=O)CN1CCN(CCCC(c2ccc(F)cc2)c2ccc(F)cc2)CC1 |  | 8.18 µM (active)
O=C(Nc1cccc([N+](=O)[O-])c1)c1cc2ccccc2cc1O | 2.65% (inactive) | 
COc1ccccc1N1CCN(CC(O)COc2cccc3ccccc23)CC1 (stereo not given) |  | 5.79 µM (active)
CC(CN)CC(C)(C)CCN (stereo not given) | -13.5% [at 159 µM] (inactive) | 
Cc1cc(NC(=O)C(=O)O)cc(C)c1Oc1ccc(O)c2c1CCC2 | 25.3% (inactive) | 
OCCCS | 3.35% (inactive) | 
Cc1cc(=O)oc2cc(N(C)C)ccc12 | -1.49% (inactive) | 
CCCCCOc1ccccc1/C(=C\SC)n1ccnc1 | -40.4% [at 28.5 µM] (inactive) | 
CC[C@H]1CC[C@H](NCc2cc3c(cc2OC)[C@H]2C[C@H]2C(=O)N3C)[C@H](c2ccccc2)N1 | 9.46% (inactive) | 
C=CC(=O)OCC1CC2CC1C1CCC(COC(=O)C=C)C21 (stereo not given) | -6.27% (inactive) | 
CCc1c(C(=O)NN2CCCCC2)nn(-c2ccc(Cl)cc2Cl)c1-c1ccc(Br)cc1 | -3.96% (inactive) | 
COC(=O)c1nc(Cl)c(Cl)nc1N | 0.312% [at 28.5 µM] (inactive) | 
c1cc(OCC2CO2)cc(OCC2CO2)c1 (stereo not given) | -6.91% (inactive) | 
C=CC(=O)OCCCCCCOC(=O)C=C |  | inactive
CCC(C)(C)c1ccc(CC(C)CN2C[C@@H](C)O[C@@H](C)C2)cc1 (stereo not given in full) | 1.24% [at 28.5 µM] (inactive) | 
CCCCCCCCCCCCCCCCCCCl | -6.54% [at 5.62 µM] (inactive) | 
COC(=O)C1=C(C)NC(C)=C(C(=O)O[C@@H]2CCCN(Cc3ccccc3)C2)[C@@H]1c1cccc([N+](=O)[O-])c1 | 3.79% [at 28.5 µM] (inactive) | 
O=[N+]([O-])c1ccc(O/N=C/c2cc(Br)c(O)c(Br)c2)c([N+](=O)[O-])c1 | 24.3% (inactive) | 
CCCCCCC(C)OC(=O)COc1nc(F)c(Cl)c(N)c1Cl (stereo not given) | -0.924% (inactive) | 
CC(O)C#CC(C)O (stereo not given) | 0.399% (inactive) | 
COC(=O)C1=C(C)NC(COC(N)=O)=C(C(=O)OC(C)C)C1c1cccc(Cl)c1Cl (stereo not given) | -20.7% [at 28.5 µM] (inactive) | 
c1ccc(Cc2ccccc2)cc1 | 16.6% (inactive) | 
Oc1c(I)cc(Cl)c2cccnc12 |  | inactive
CCN(CC)CCNc1ccc(CO)c2sc3ccccc3c(=O)c12 | -34.9% [at 28.5 µM] (inactive) | 
CCOc1ccc(N=Nc2ccc(/C=C/c3ccc(N=Nc4ccc(OCC)cc4)cc3S(=O)(=O)O)c(S(=O)(=O)O)c2)cc1 | -4.85% (inactive) | 
CCCCCC[C@@H](O)C/C=C\CCCCCCCC(=O)O | -13.6% (inactive) | 

Molecular target: 5-hydroxytryptamine receptor 2A (Homo sapiens) (UniProt P28223)
Test: 5-hydroxytryptamine receptor 2A (HTR2A) small molecule agonists, cell-based qHTS assay (AID 1963587); also: nearly all actives have a fitted effect of over 30% in size
Details: HTR2A-CHO cells, calcium flux fluorescence, agonist mode; series mostly up to 76.8 µM; activation: at the top concentration
Method in brief: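 CHO cells stably expressing human HTR2A, plated 18 h, loaded with calcium dye 1 h at 37 C. Agonist mode: compounds added and intracellular calcium fluorescence recorded kinetically for 2 min at 1 sec intervals.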

Structure (SMILES) | activation | Potency
Nc1cccc2c(N)cccc12 | 1.89% (inactive) | 
COC(=O)CC(C)CCC=C(C)C (stereo not given) | 3.5% (inactive) | 
CC(C)n1nc(-c2cc3cc(O)ccc3[nH]2)c2c(N)ncnc21 | -4.61% [at 35.6 µM] (inactive) | 
CCOC(=O)COc1ccc2c(C)c(CCN(CC)CC)c(=O)oc2c1Cl | 0.652% [at 35.6 µM] (inactive) | 
Cc1cccc(C)c1NC(=O)CN1CCN(CCCC(c2ccc(F)cc2)c2ccc(F)cc2)CC1 | 5.56% [at 35.6 µM] (inactive) | 
O=C(Nc1cccc([N+](=O)[O-])c1)c1cc2ccccc2cc1O | 4.58% (inactive) | 
COc1ccccc1N1CCN(CC(O)COc2cccc3ccccc23)CC1 (stereo not given) | 17.7% [at 35.6 µM] (inactive) | 
CC(CN)CC(C)(C)CCN (stereo not given) | 2.75% [at 199 µM] (inactive) | 
Cc1cc(NC(=O)C(=O)O)cc(C)c1Oc1ccc(O)c2c1CCC2 | 12.3% (inactive) | 
OCCCS | 0.0738% (inactive) | 
Cc1cc(=O)oc2cc(N(C)C)ccc12 | -2.51% (inactive) | 
CCCCCOc1ccccc1/C(=C\SC)n1ccnc1 | -10.3% [at 35.6 µM] (inactive) | 
CC[C@H]1CC[C@H](NCc2cc3c(cc2OC)[C@H]2C[C@H]2C(=O)N3C)[C@H](c2ccccc2)N1 | 2.23% (inactive) | 
C=CC(=O)OCC1CC2CC1C1CCC(COC(=O)C=C)C21 (stereo not given) | -1.47% (inactive) | 
CCc1c(C(=O)NN2CCCCC2)nn(-c2ccc(Cl)cc2Cl)c1-c1ccc(Br)cc1 | -2.95% (inactive) | 
COC(=O)c1nc(Cl)c(Cl)nc1N | -8.05% [at 35.6 µM] (inactive) | 
c1cc(OCC2CO2)cc(OCC2CO2)c1 (stereo not given) | 0.0248% (inactive) | 

Structure (SMILES) | activation | Potency
C=CC(=O)OCCCCCCOC(=O)C=C |  | inactive
CCCCNCCCC | 5.05% (inactive) | 
CCC(C)(C)c1ccc(CC(C)CN2C[C@@H](C)O[C@@H](C)C2)cc1 (stereo not given in full) | 8.22% [at 35.6 µM] (inactive) | 
CCCCCCCCCCCCCCCCCCCl | -0.0042% [at 7.02 µM] (inactive) | 
Cc1cc(Nc2ccc(O)cc2)ccc1N | 6.21% (inactive) | 
c1cc(CN2CCCCC2)cc(OCCCNc2nc3ccccc3s2)c1 | 17.5% [at 35.6 µM] (inactive) | 
COC(=O)C1=C(C)NC(C)=C(C(=O)O[C@@H]2CCCN(Cc3ccccc3)C2)[C@@H]1c1cccc([N+](=O)[O-])c1 | 0.625% [at 35.6 µM] (inactive) | 
O=[N+]([O-])c1ccc(O/N=C/c2cc(Br)c(O)c(Br)c2)c([N+](=O)[O-])c1 | -0.138% (inactive) | 
CCCCCCC(C)OC(=O)COc1nc(F)c(Cl)c(N)c1Cl (stereo not given) | 3.98% (inactive) | 
CC(O)C#CC(C)O (stereo not given) | -1.62% (inactive) | 
COC(=O)C1=C(C)NC(COC(N)=O)=C(C(=O)OC(C)C)C1c1cccc(Cl)c1Cl (stereo not given) | 12.6% [at 35.6 µM] (inactive) | 
c1ccc(Cc2ccccc2)cc1 | 0.0004% (inactive) | 
O=C(Nc1ccc(Cl)cc1)Nc1ccc(Cl)c(C(F)(F)F)c1 | 5.6% [at 35.6 µM] (inactive) | 
S=c1[nH]c2ccccc2s1 | -2.66% (inactive) | 
Oc1c(I)cc(Cl)c2cccnc12 |  | inactive
CCOc1ccc(N=Nc2ccc(/C=C/c3ccc(N=Nc4ccc(OCC)cc4)cc3S(=O)(=O)O)c(S(=O)(=O)O)c2)cc1 | -5.4% (inactive) | 
